Some test systems named below: NCI-H23 lung; NCI-H226 lung; NCI-H322M lung; HOP-62 NSCLC; NCI-H460 lung; HOP-92 NSCLC; NCI-H522 lung; A549/ATCC NSCLC; 786-0 renal; COLO 205 colon; DU-145 prostate; K-562 leukemia; MALME-3M melanoma; MDA-MB-231 breast; RXF 393 renal; SF-268 CNS; SF-295 CNS; SF-539 CNS; UACC-257 melanoma; M14 melanoma.
Common to all, as to assay: NCI-60 one-dose screen, 48 h (100 = growth as untreated, 0 = no growth, -100 = all killed)
What all share (details): 10 µM unless noted

The results in this text go back to PubChem BioAssay (NCI).

SMILES strings stand for the structures. The panel holds about 83,000 compounds, 20% with a hit somewhere; the sample as a whole holds those more often.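 Cells were grown in 96-well plates and exposed to the test compound at a single concentration for 48 hours; results are reported as percent growth, with values below 10 considered active.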 A number with no mark means an inactive call. Activity calls are given as the source filed them.

For the molecule `O=[N+]([O-])c1ccc(C2CC(c3ccccc3)=Nc3ccccc3S2)cc1` (stereo not given), the growth in the assay on NCI-H23 lung was 94.4%; in the assay on NCI-H226 lung it was 118%; in the assay with NCI-H322M lung it was 107%; with HOP-62 NSCLC, 112%; with NCI-H460 lung, 101%; with HOP-92 NSCLC, 81%. Besides, the growth in the assay with NCI-H522 lung is 94.6%; in the assay with A549/ATCC NSCLC it was 105%; with 786-0 renal it was 105%; in the assay on COLO 205 colon it was 118%; with DU-145 prostate, 107%; in the assay on K-562 leukemia, 32.4%. The growth in the assay with MALME-3M melanoma was 107%; in the assay on MDA-MB-231 breast, 101%; in the assay on RXF 393 renal it was 116%; in the assay on SF-268 CNS it was 98%; in the assay on SF-295 CNS, 119%; in the assay on SF-539 CNS it was 101%. Moreover, the growth was 108% in the assay with UACC-257 melanoma and 104% in the assay on M14 melanoma.
For the molecule `COc1ccc(Nc2nnc(SCc3ccccc3F)s2)cc1`, the growth in the assay on NCI-H23 lung was 95.7%; in the assay on NCI-H226 lung, 87.2%; with NCI-H322M lung, 116%; in the assay with HOP-62 NSCLC, 103%; in the assay on NCI-H460 lung, 111%; with HOP-92 NSCLC it was 88.6%. Moreover, the growth in the assay on NCI-H522 lung is 75.4%; in the assay with A549/ATCC NSCLC it was 102%; in the assay on 786-0 renal, 101%; with COLO 205 colon, 114%; in the assay with DU-145 prostate, 111%; with K-562 leukemia, 92.4%. The growth with MALME-3M melanoma is 119%; with MDA-MB-231 breast, 98.4%; with RXF 393 renal, 101%; in the assay on SF-268 CNS, 103%; in the assay with SF-295 CNS, 97.7%; in the assay with SF-539 CNS it was 104%. In addition, the growth in the assay with UACC-257 melanoma was 106%; with M14 melanoma it was 108%.
With `COc1cccc(C(=O)NCCCNc2cc(-c3cn(-c4ccccc4)nc3-c3cccc(OC)c3)ccn2)c1`, the growth in the assay on NCI-H23 lung was 45.4%; in the assay with NCI-H226 lung it was 54.6%; in the assay with NCI-H322M lung it was 99.6%; with HOP-62 NSCLC it was 66%; in the assay with NCI-H460 lung it was 48.8%; in the assay on HOP-92 NSCLC, 45.3%. Further, the growth with NCI-H522 lung is 46.1%; in the assay on A549/ATCC NSCLC, 29.9%; in the assay on 786-0 renal, 36.6%; in the assay with COLO 205 colon, 40%; in the assay on DU-145 prostate, 65.8%; in the assay with K-562 leukemia, 22.8%. In addition, the growth with MALME-3M melanoma is 51.7%; in the assay on MDA-MB-231 breast, 44%; with RXF 393 renal it was 66.8%; with SF-268 CNS, 63.9%; in the assay with SF-295 CNS, 44%; in the assay with SF-539 CNS, 85.3%. For the same molecule, the results for the growth in the assay with UACC-257 melanoma and in the assay on M14 melanoma were 30% and 34.4%, respectively.
In the case of `Cc1ccc(-n2nc3c(c(C#N)c2=O)CC(c2ccccc2Cl)C([N+](=O)[O-])=C3O)cc1` (stereo not given), the growth with NCI-H23 lung was 101%; in the assay with NCI-H226 lung, 102%; in the assay with NCI-H322M lung it was 101%; in the assay with HOP-62 NSCLC, 91%; in the assay on NCI-H460 lung, 99.3%; with HOP-92 NSCLC, 103%. The growth in the assay on NCI-H522 lung is 89%; in the assay on A549/ATCC NSCLC, 95.4%; in the assay with 786-0 renal it was 102%; in the assay with COLO 205 colon, 108%; in the assay with DU-145 prostate, 107%; in the assay with K-562 leukemia, 81.7%. The growth is 101% in the assay on MALME-3M melanoma; 82.4% in the assay with MDA-MB-231 breast; 101% with RXF 393 renal; 90% with SF-268 CNS; 101% in the assay with SF-295 CNS; 99.8% in the assay with SF-539 CNS. Besides, the growth in the assay with UACC-257 melanoma was 102%; in the assay on M14 melanoma, 99.6%.
For the molecule `O=c1c2cc(F)ccc2sc2c(Nc3cccnc3)nc3ccccc3c12`, the growth in the assay with NCI-H23 lung was 78.8%; in the assay with NCI-H226 lung, 90.5%; with NCI-H322M lung it was 88.8%; in the assay on HOP-62 NSCLC, 96.1%; in the assay on NCI-H460 lung, 68.5%; in the assay with HOP-92 NSCLC, 75.1%. Besides, the growth is 94.3% in the assay on NCI-H522 lung; 73.7% in the assay with A549/ATCC NSCLC; 86.9% in the assay with 786-0 renal; 85% in the assay on COLO 205 colon; 107% with DU-145 prostate; 86.4% in the assay with K-562 leukemia. In addition, the growth in the assay with MALME-3M melanoma was 103%; with MDA-MB-231 breast, 72.2%; in the assay with RXF 393 renal it was 88.4%; in the assay with SF-268 CNS, 89.5%; with SF-295 CNS, 95.2%; in the assay on SF-539 CNS, 82.1%. In addition, the growth was 97.8% in the assay with UACC-257 melanoma and 104% with M14 melanoma.
`CCCCCCCOc1c(OC)cc(C2CC(=O)Nc3c2c(C)nn3-c2nc3ccccc3[nH]2)cc1OC` (stereo not given): the growth with NCI-H23 lung was -2.79% (active); in the assay on NCI-H226 lung, -38.7% (active); with NCI-H322M lung, 2.06% (active); in the assay with HOP-62 NSCLC, -22.6% (active); in the assay with NCI-H460 lung it was -26.8% (active); in the assay with HOP-92 NSCLC, -8.34% (active). In addition, the growth was -40.7% (active) in the assay on NCI-H522 lung; 1.6% (active) in the assay with A549/ATCC NSCLC; 4.68% (active) in the assay with 786-0 renal; 3.24% (active) in the assay on COLO 205 colon; 29.6% in the assay with DU-145 prostate; 21% in the assay on K-562 leukemia. Also, the growth with MALME-3M melanoma was -51.5% (active); with MDA-MB-231 breast, -66.3% (active); with RXF 393 renal, -40.1% (active); in the assay with SF-268 CNS it was -9.44% (active); in the assay with SF-295 CNS, -57.4% (active); with SF-539 CNS, -88.5% (active). For the same molecule, the growth is 10.1% in the assay with UACC-257 melanoma and 4.61% (active) with M14 melanoma.
Consider `N#Cc1c(N2CCNCC2)nc2sc3cc(Cl)c(Cl)cc3n2c1=N`, for which the growth was 96.9% with NCI-H23 lung; 95.2% in the assay with NCI-H226 lung; 107% in the assay on NCI-H322M lung; 98.7% with HOP-62 NSCLC; 97.8% in the assay with NCI-H460 lung; 93.6% with HOP-92 NSCLC. Also, the growth in the assay with NCI-H522 lung is 67.3%; in the assay on A549/ATCC NSCLC, 108%; in the assay with 786-0 renal, 105%; in the assay with COLO 205 colon, 132%; with DU-145 prostate, 122%; in the assay on K-562 leukemia, 77.4%. The growth in the assay on MALME-3M melanoma was 119%; in the assay with MDA-MB-231 breast, 84.1%; in the assay on RXF 393 renal, 19.1%; in the assay on SF-268 CNS, 117%; in the assay with SF-295 CNS, 113%; with SF-539 CNS, 86.1%. Besides, the growth was 124% with UACC-257 melanoma and 106% in the assay on M14 melanoma.
